Screening results (PubChem BioAssay)
Hits are enriched below; roughly 6.8% of the tested compounds scored in any of these assays.
MCF10A rereplic – induces DNA re-replication in MCF 10a normal breast cells | AID 624296 | MCF 10A DNA re-replication, Hoechst nuclear intensity, 48 h | Potency, µM (series often up to 46.1 µM), for the others: at the top dose activity, positive = re-replication, usual class: activators | actives 2.9% (n = 350,000); further: % of control where 0% means no effect; nearly all actives have a fitted effect of over 50% in size
PTAP TSG101 blk – blocks PTAP/TSG101 interaction to inhibit HIV-1 budding | Q99816 | Fluorescence polarization, FITC-PTAP peptide / Tsg101 binding | Potency, µM (series often up to 115 µM), without a hit: at the top dose activity change, negative = inhibition, usual class: inhibitors | 340,000 tested, under 10 active | AID 493005; active means well fitted inhibition curve with a large enough effect in the main read-out, with a control signal flat, not every such curve was filed as active; inconclusive means small, poorly fitted or top-dose-only effect, or effect the other way, or a change in a side signal; inactive means no such curve, though single readings can be large or run the other way; further: % of control where 0% means no effect
Target sequence (Q99816 whole entry, looked up): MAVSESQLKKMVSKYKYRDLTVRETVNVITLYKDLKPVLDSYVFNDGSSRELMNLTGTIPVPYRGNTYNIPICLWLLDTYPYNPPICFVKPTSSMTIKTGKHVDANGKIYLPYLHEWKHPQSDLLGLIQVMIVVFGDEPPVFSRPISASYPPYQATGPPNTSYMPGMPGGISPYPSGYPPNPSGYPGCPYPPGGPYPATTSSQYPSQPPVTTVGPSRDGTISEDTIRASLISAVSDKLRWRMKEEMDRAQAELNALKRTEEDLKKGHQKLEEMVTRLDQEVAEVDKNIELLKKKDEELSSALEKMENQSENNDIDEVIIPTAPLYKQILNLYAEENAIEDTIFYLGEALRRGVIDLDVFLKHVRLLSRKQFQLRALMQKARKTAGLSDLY
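Fluorescence polarization binding of Tsg101 binding domain (10 uM final) to FITC-labeled PTAP peptide (50 nM final) in HEPES pH 7.5 buffer with NaCl, Tween 20, EDTA, TCEP. Compounds added before peptide; binding 20 min at RT.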
KB-3-1 cytotox – KB-3-1 parental cell cytotoxicity | KB-3-1 viability, CellTiter-Glo ATP luminescence, 72 h | Potency, µM (series often up to 46.1 µM), actives largely listed as cytotoxic | actives 1.4% (n = 400,000); further: on the % scale 0 is the no-effect control and ±100 the full control effect; nearly all actives have a fitted effect of over 60% in size
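Cytotoxicity measured as CellTiter-Glo luminescence after 72 h at 37 C. Compound titrations were pinned onto drug-naive KB-3-1 parental adenocarcinoma cells grown in DMEM with 10% FBS, and normalized data fitted to concentration-response curves.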
PINK1 expr mod – PINK1 expression modulation; actives 0.2% (n = 410,000); Potency, µM (titrated, usually from 76.6 µM), inactives show at the highest dose activation (PINK1 increase), hits mostly activators; PINK1 immunofluorescence, high-content cytometry, 24 h; active means well fitted activation curve with a large enough effect; inconclusive means small, poorly fitted or top-dose-only effect; cell line not stated here; further: % of control where 0% means no effect; nearly all actives have a fitted effect of over 65% in size
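A stable cell line was treated with compounds at 5 concentrations for 24 hours, with CCCP as control. PINK1 levels and mitochondrial localization were measured by immunofluorescence with mitochondrial, cell and nuclear markers after fixation, read by laser-scanning cytometry.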
KB-V1 cytotox – kills drug-selected multidrug resistant KB-V1 cells | AID 1347076 | KB-V1 MDR cells viability, CellTiter-Glo, 72 h | actives 3.4% (n = 400,000) | Potency, µM (series often up to 46.1 µM), most hits filed as cytotoxic; further: on the % scale 0 is the no-effect control and ±100 the full control effect; nearly all actives have a fitted effect of over 60% in size
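Drug-selected KB-V1 cells, grown in DMEM lacking phenol red with 10% FBS, receive compound titrations; after three days at 37 degrees C, surviving cell ATP is quantified by CellTiter-Glo luminescence and responses normalized and curve-fitted.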
SW480 rereplic – DNA re-replication induction in SW480 cells | SW480 DNA re-replication, Hoechst DNA content imaging, 48 h | Potency, µM (top dose mostly 46.1 µM), for inactives: at the top dose re-replication activation, usual class: activators | actives 1.8% (n = 340,000) | AID 624297; further: % of control where 0% means no effect; nearly all actives have a fitted effect of over 55% in size
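Readout is total intensity of Hoechst-stained nuclei, excited at 405 nm and collected at 500-530 nm. Compound treatment lasted 48 hr at 37 C in 5% CO2 before staining.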
* hit, by the source's call; i = inactive; ? = inconclusive; / = not tested or not shown; [ ] = another dose, or the depositor's remark. Unless noted, the call rests on the fitted dose curve; in most records, active means well fitted curve in the direction sought with a large enough effect; inconclusive means small, poorly fitted or top-dose-only effect, or another doubt; inactive means no such curve, though single readings can be large; an effect the other way counts as inactive or inconclusive. Potency means the concentration at half of the fitted maximal effect.

SMILES	MCF10A rereplic	PTAP TSG101 blk	KB-3-1 cytotox	PINK1 expr mod	KB-V1 cytotox	SW480 rereplic
Cc1ccc2c(c1)c1c(c(=O)n(-c3cccc(Cl)c3)c(=O)n1CC(=O)NCCC1=CCCCC1)n2C	/	/	i	2%	i	/
O=C(c1ccc2c(c1)N(Cc1ccc(Cl)cc1)C(=O)c1ccccc1S2(=O)=O)N1CCCCCC1	/	/	?	2%	?	/
COCCn1c(C)cc(C(=O)CSc2nc3ccccc3c(=O)n2Cc2ccco2)c1C	1%	-1%	?	2%	0.65µM*	-2%
Cc1ccc(C(C(=O)NC2CCCCC2)N(Cc2ccco2)C(=O)Cc2c[nH]c3ccccc23)o1 (stereo not given)	?	-11%	i	8%	10µM*	12%
S=C(NCc1cccs1)Nc1cccc(Cl)c1	6%	-2%	?	?	i	?
C=CCSc1cc(C)nc2c(-c3ccc(Cl)cc3)c(C)nn12	21µM*	-1%	i	3%[38.3 µM]	?	?
Cc1ccc(NC(=O)Cn2cccc2C2=NC(c3ccccc3)CO2)cc1C (stereo not given)	?	-1%	?	9%	15µM*	?
COc1ccc(CCC(=O)NCc2nc3cccnc3n2Cc2ccccc2)cc1	/	/	/	0%	/	/
CCCn1c(=O)c(C(=O)NNS(=O)(=O)c2ccc(Cl)cc2)c(O)c2ccccc21	15µM*	0%	i	1%	?	-3%
COc1cc(/C=C/[N+](=O)[O-])ccc1OCc1cccc(C(=O)O)c1	10µM*	0%	i	1%	i	?
O=C(Nc1ccccn1)C1CCN(S(=O)(=O)c2ccc3c(c2)OCCCO3)CC1	3%	-1%	i	2%	i	1%
Cc1ccc(NC(=O)NCC2CC2(Cl)Cl)cc1 (stereo not given)	-1%	0%	i	1%	i	3%
Cc1cc2oc(C(=O)Nc3sc4c(c3C(=O)NCC3CCCO3)CCCC4)cc(=O)c2cc1C (stereo not given)	/	/	i	1%	i	/
Cc1sc2nc(SCCN(C)C)n(-c3ccccc3)c(=O)c2c1-c1ccc(F)cc1	?	-5%	i	7%	i	18µM*
CC(/C=N/n1c(C2CCCCC2)n[nH]c1=S)=C\c1ccccc1	21µM*	-3%	i	5%	i	?
CCOC(=O)c1ccc(N2C(=O)c3n[nH]c(-c4cccs4)c3C2c2ccc(O)c(OC)c2)cc1 (stereo not given)	/	/	i	-1%	i	/
Cn1c(N2CCN(C(=O)Nc3ccc(F)cc3)CC2)nc2ccccc21	8%	-5%	i	-1%	18µM*	0%
CCOC(=O)c1c(C)oc2ncnc(Nc3ccc(OC)cc3OC)c12	/	/	i	2%	?	/
C=C(NC(=O)C(=C)NC(=O)c1csc(C2=N[C@@H]3c4csc(n4)[C@@H]4NC(=O)c5csc(n5)[C@@H]([C@](C)(O)[C@H](C)O)NC(=O)[C@@H]5CSC(=N5)/C(=C/C)NC(=O)[C@@H]([C@H](C)O)NC(=O)c5csc(n5)[C@]3(CC2)NC(=O)[C@@H](C)NC(=O)C(=C)NC(=O)[C@@H](C)NC(=O)[C@@H]([C@@H](C)CC)N[C@H]2C=Cc3c([C@H](C)O)cc(nc3[C@@H]2O)C(=O)O[C@H]4C)n1)C(N)=O	8.1µM*	/	/	/	/	7.2µM*
COc1cc(-c2cccc(Cl)c2)cc2c1OCCN(C(=O)CCn1ccc(C)n1)C2	/	/	/	0%	/	/
CCCCn1c(-c2ccc(C(C)(C)C)cc2)nc2cc3[nH]c(=O)c(C(C)C)nc3cc21	18µM*	-9%	i	8%	i	3%
Cc1ccc(NC(=O)c2cc3ccccc3cc2O)cc1	?	-5%	?	?	i	13%
CCc1c(-c2ccccc2)nc2ccccc2c1C(=O)NCc1ccc(C)cc1	/	/	/	1%	/	/
COc1ccc2nc(N3CCCC3)c(C#N)cc2c1	?	?	i	8%	13µM*	?
Cc1cccnc1-c1cccc2c1OC(CNC(=O)C1CCCc3c1[nH]c1ccccc31)C2 (stereo not given)	/	/	/	1%	/	/
COc1ccccc1NC(=S)NCC1CCCCC1	?	-2%	i	2%	i	9.2µM*
NC(=S)N/N=C\c1ccc(-c2cccc(Cl)c2Cl)o1	?	-1%	5.8µM*	-1%	1.3µM*	0%
CC1CN(c2nc3ccccc3nc2SCC(=O)Nc2cccc(C(F)(F)F)c2)CC(C)O1 (stereo not given)	?	-4%	23µM*	?	i	6%
CCN(CC)CCCN(Cc1cc2cc(OC)ccc2[nH]c1=O)C(=O)Nc1ccccc1	-2%	3%	i	4%	i	-1%
O=S(=O)(Nc1cccc(-n2cnnn2)c1)c1cc(Br)ccc1Br	9%	-2%	i	1%	5.8µM*	-15%
